{"source": "PubChem BioAssay AID588", "about": "(National Center for Advancing Translational Sciences (NCATS), 2007)", "note": "In all, about 59,000 compounds went through this assay and about 25 (0.04%) were called active. How the calls were made is not given here. For the sample, actives were picked, then their nearest neighbours and some compounds at random."}
{"assay": "qHTS Assay for Spectroscopic Profiling in Resorufin Spectral Region", "settings": "Compound fluorescence, resorufin region 547/598 nm, buffer; active compounds read high", "excerpt": "NIH Molecular Libraries Screening Centers Network [MLSCN] NIH Chemical Genomics Center [NCGC] […] Occasionally, the artifactual effect may originate from the compound#s own spectral or other biophysical properties which generally tend to track its assay concentration. Pre-screening/profiling the library with respect to the compounds# spectral properties should help one exclude false positives early on. While the most informative fluorescent profiling data set is obtained by performing a full excitation and emission scan of each well by using a monochromator-based plate reader, such an approach is practical only on a very limited scale as scanning each well requires long time. An alternative approach, applied here, is to perform plate reader scans using selected excitation and emission wavelength pairs to generate a multidimensional relational database that correlates compound concentration and the respective relative fluorescence intensity at a given wavelength set. A standard curve of resorufin present on each plate as six-point concentration series, was used to compute a normalized fluorescence response, termed dye-equivalent concentration, for each compound at each concentration.\nNCGC Assay Protocol Summary: Buffer: 100 mM Tris buffer, pH 8.0 Dye standard plate: The wells in columns 1 through 4 of a Kalypsys polypropylene 1536-well compound plate were filled with standard solutions of fluorophore corresponding to the spectral region of interest. Solutions of resorufin were placed in the following wells: M1, N1: 3 mM, M2, N2: 300 uM, M3, N3: 30 uM, M4, N4: zero (DMSO), O1, P1: 3 uM, O2, P2: […], O3, P3: 300 nM, O4, P4: zero (DMSO). Assay Steps: Six uL of buffer were dispensed to 1536-well Greiner black plates. Compounds and dye standards (23 nL) were transferred via Kalypsys PinTool. The plates were incubated for 15 min at room temperature, and then read on ViewLux (Perkin-Elmer) High-throughput CCD imager using 547 nm and 598 nm excitation and emission filter set. Keywords: NIH Roadmap, MLSCN, MLI, MLSMR, qHTS, NCGC, Resorufin, Fluorescent Profiling."}
{"smiles": "CCN(CC)Cc1c(C(=O)OC)nnn1-c1nonc1N", "max dye-equivalent concentration": "inactive"}
{"smiles": "CCOC(=O)N1CCN(C(=O)c2nn(-c3ccc(C)cc3)c(=O)c3c2c2ccccc2n3C)CC1", "max dye-equivalent concentration": "inactive"}
{"smiles": "CCS(=O)(=O)N1CCC(C(=O)N2CCN(c3ccccc3)CC2)CC1", "max dye-equivalent concentration": "inactive"}
{"smiles": "O=C1CSC(=O)N1CCOCCN1C(=O)CSC1=O", "max dye-equivalent concentration": "inactive"}
{"smiles": "NS(=O)(=O)c1cc2c(cc1Cl)NC(C(Cl)Cl)NS2(=O)=O", "note": "(stereo not drawn)", "max dye-equivalent concentration": "inactive"}
{"smiles": "Cc1ccc(NC(=O)NCC(c2cccnc2)N2CCOCC2)cc1", "note": "(stereo not drawn)", "max dye-equivalent concentration": "inactive"}
{"smiles": "c1ccc2c(Nc3ccncc3)nc(-c3ccc4c(c3)OCO4)nc2c1", "max dye-equivalent concentration": "inactive"}
{"smiles": "Cc1ccc(C)n1C(Cc1ccccc1)C(=O)O", "note": "(stereo not drawn)", "max dye-equivalent concentration": "inactive"}
{"smiles": "CC(c1nnc(SCC(=O)Nc2sccc2C#N)n1-c1ccc(Cl)cc1)N(C)C", "note": "(stereo not drawn)", "max dye-equivalent concentration": "inactive"}
{"smiles": "Cc1cc(=O)n2nc(N3CCCC(C(=O)NCCC4=CCCCC4)C3)sc2n1", "note": "(stereo not drawn)", "max dye-equivalent concentration": "inactive"}
{"smiles": "CNc1ncnc2ccc(-c3cccc(NS(C)(=O)=O)c3)cc12", "max dye-equivalent concentration": "inactive"}
{"smiles": "Cc1ccccc1CSc1nnc(-c2cccnc2)n1N", "max dye-equivalent concentration": "inactive"}
{"smiles": "COc1cc(-c2noc(C3CCCN(S(=O)(=O)c4cccc(Cl)c4)C3)n2)cc(OC)c1OC", "note": "(stereo not drawn)", "max dye-equivalent concentration": "inactive"}
{"smiles": "O=C(Nc1ccc(Cl)cn1)Nc1cccs1", "max dye-equivalent concentration": "inactive"}
{"smiles": "CCOCC(=O)Nc1cc(OC)c(Cl)cc1OC", "max dye-equivalent concentration": "inactive"}
{"smiles": "COc1cc2[nH]c(=S)n(CCN3CCCCC3C)c(=O)c2cc1OC", "note": "(stereo not drawn)", "max dye-equivalent concentration": "inactive"}
{"smiles": "COc1ccc(O)c(C(=O)c2cnc3onc(C(C)C)c3c2)c1", "max dye-equivalent concentration": "inactive"}
{"smiles": "CCOc1cc(C2C(C(=O)OC)=CN(C3CCCC3)C=C2C(=O)OC)cc(Br)c1O", "max dye-equivalent concentration": "inactive"}
{"smiles": "CCOC(=O)N1CCC(Nc2c(NCCCN3CCN(c4ccc(OC)cc4)CC3)c(=O)c2=O)CC1", "max dye-equivalent concentration": "inactive"}
{"smiles": "CCOc1ccccc1-n1c(SCC(=O)NCc2ccco2)nnc1-c1ccncc1", "max dye-equivalent concentration": "inactive"}
{"smiles": "O=c1cc(-c2ccccc2)nc(N2CCCCC2)[nH]1", "max dye-equivalent concentration": "inactive"}
{"smiles": "COc1ccccc1C1/C(=C(/O)c2ccc(OC(C)C)cc2)C(=O)C(=O)N1c1cc(C)on1", "note": "(stereo not drawn)", "max dye-equivalent concentration": "inactive"}
{"smiles": "COCCn1c(=O)c(-c2ccc(OC)cc2)nc2cnc(Oc3cccc(Cl)c3)nc21", "max dye-equivalent concentration": "inactive"}
{"smiles": "Cc1noc(NS(=O)(=O)c2ccc(N3CC(O)=C(c4ccccc4)C3=N)cc2)c1C", "max dye-equivalent concentration": "inactive"}
{"smiles": "CCC(=O)Nc1cccc(NC(=O)CSc2nnnn2C2CCCC2)c1", "max dye-equivalent concentration": "inactive"}
{"smiles": "O=C(CCCn1c(=O)oc2ccccc21)Nc1cccnc1", "max dye-equivalent concentration": "inactive"}
{"smiles": "Cc1cccc2nc(CNc3ccc(F)cc3)cn12", "max dye-equivalent concentration": "inactive"}
{"smiles": "O=C(NCc1ccco1)c1cc2sccc2n1Cc1ccc(F)cc1", "max dye-equivalent concentration": "inactive"}
{"smiles": "OCCCNCc1ccccn1", "max dye-equivalent concentration": "inactive"}
{"smiles": "COc1cc(OC)cc(C(=O)NCCSCc2ccco2)c1", "max dye-equivalent concentration": "inactive"}
{"smiles": "O=C(Nc1cnn(Cc2ccc(Cl)cc2)c1)C1CCCC1", "max dye-equivalent concentration": "inactive"}
{"smiles": "O=C(Nc1ccccc1)c1cccnc1Nc1ccccc1", "max dye-equivalent concentration": "inactive"}
{"smiles": "C[C@H]1O[C@@H](CC(=O)O)Cc2c1c(O)c1c(O)cc(-c3cc(=O)c4c(=O)c5c(c(=O)c=4c3=O)C[C@H](CC(=O)O)O[C@@H]5C)c(O)c1c2O", "max dye-equivalent concentration": "inactive"}
{"smiles": "COc1ccccc1-c1nc(NCCNC(C)=O)c2ccccc2n1", "max dye-equivalent concentration": "inactive"}
{"smiles": "CCOc1c(OC)cc(C2C(C#N)=C(N)Oc3n[nH]c(-c4ccncc4)c32)cc1OC", "note": "(stereo not drawn)", "max dye-equivalent concentration": "inactive"}
{"smiles": "CCC(=O)N(Cc1cc2cc(OC)ccc2[nH]c1=O)c1ccccc1C", "max dye-equivalent concentration": "inactive"}
{"smiles": "Cc1ccc(N2CCN(c3ccc(C)cc3)C2c2ccccn2)cc1", "max dye-equivalent concentration": "inactive"}
{"smiles": "COCCNC(=O)c1snc2ccc(Cl)cc12", "max dye-equivalent concentration": "inactive"}
{"smiles": "Cc1cc(C)nc(NC2=NCC(=O)N2c2ccc(Cl)cc2)n1", "max dye-equivalent concentration": "inactive"}
{"smiles": "CCN(CC(=O)NC(C)C)C(=O)CCNC(=O)c1ccc(Cl)cc1", "max dye-equivalent concentration": "inactive"}
{"smiles": "Cc1cc(C)c2[nH]c(=O)c(C(c3nnnn3Cc3ccc4c(c3)OCO4)N3CCCC3)cc2c1", "note": "(stereo not drawn)", "max dye-equivalent concentration": "inactive"}
{"smiles": "CCOc1ccc(NC(=O)CCS(=O)(=O)c2cccc3nsnc23)cc1", "max dye-equivalent concentration": "inactive"}
{"smiles": "Fc1ccccc1CCNc1nnnn1-c1ccccc1", "max dye-equivalent concentration": "inactive"}
{"smiles": "COC(=O)c1ccc(NC(=O)CSc2nnc(CNc3ccc(OC)cc3)n2C)cc1", "max dye-equivalent concentration": "inactive"}
{"smiles": "Cc1cccc(-n2c(N)cc(=O)nc2SC(C)C(=O)NC2CCCCC2)c1", "note": "(stereo not drawn)", "max dye-equivalent concentration": "inactive"}
{"smiles": "Cc1ccnc(SCCn2c(Br)nc3c2c(=O)[nH]c(=O)n3C)n1", "max dye-equivalent concentration": "inactive"}
{"smiles": "CC(=O)OCc1cc(=O)n(C)c(=O)n1C", "max dye-equivalent concentration": "inactive"}
{"smiles": "COCCn1c(=O)[nH]c2cc(C(=O)NCc3cccnc3)ccc2c1=O", "max dye-equivalent concentration": "inactive"}
{"smiles": "COc1cc(OC)c(C(=O)NC2CC(C)(C)NC(C)(C)C2)cc1OC", "max dye-equivalent concentration": "inactive"}
{"smiles": "Cc1cccc(NC(=O)CSc2nc3c(c(=O)[nH]2)CCC3)c1C", "max dye-equivalent concentration": "inactive"}
{"smiles": "O=C(NC1CCCCC1)c1ccc2c(=O)n(CC3CCCO3)c(=O)[nH]c2c1", "note": "(stereo not drawn)", "max dye-equivalent concentration": "inactive"}
{"smiles": "CC(=O)OC(C(=O)NCCc1ccccc1)c1cccnc1", "note": "(stereo not drawn)", "max dye-equivalent concentration": "inactive"}
{"smiles": "CN(c1ccccc1)c1ccc(/C=c2\\s/c(=C(/C#N)C(=O)C(C)(C)C)n(Cc3ccco3)c2=O)cc1", "max dye-equivalent concentration": "27 nM (active)"}
